In all, about 340,000 compounds went through this assay and about 2,100 (0.62%) were called active.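 How the source made its calls: active means first-screen hits whose inhibition reached a set limit at any dose in the follow-up dose series; inconclusive means inhibition above the set first-screen limit but never retested; inactive means the rest.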 The list is a sample of the results. Entries with a potency or affinity are not part of this list.
Target: Rac GTPase-activating protein 1 (Homo sapiens) (UniProt Q9H0H5)
Experiment: blockers of MgcRacGAP-driven Rac1 GTP hydrolysis – biochemical, ADP Hunter fluorescence, primary and confirmatory, confirmation (AID 624330);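 further: fluorescence reports GDP produced by GAP-driven GTP hydrolysis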
Conditions: MgcRacGAP-stimulated Rac1 GTP hydrolysis, at 30 µM, hits give high values, GST-tagged Rac1 F28L mutant substrate

Rac GTPase-activating protein 1 (Homo sapiens), sequence (Q9H0H5 whole entry, looked up): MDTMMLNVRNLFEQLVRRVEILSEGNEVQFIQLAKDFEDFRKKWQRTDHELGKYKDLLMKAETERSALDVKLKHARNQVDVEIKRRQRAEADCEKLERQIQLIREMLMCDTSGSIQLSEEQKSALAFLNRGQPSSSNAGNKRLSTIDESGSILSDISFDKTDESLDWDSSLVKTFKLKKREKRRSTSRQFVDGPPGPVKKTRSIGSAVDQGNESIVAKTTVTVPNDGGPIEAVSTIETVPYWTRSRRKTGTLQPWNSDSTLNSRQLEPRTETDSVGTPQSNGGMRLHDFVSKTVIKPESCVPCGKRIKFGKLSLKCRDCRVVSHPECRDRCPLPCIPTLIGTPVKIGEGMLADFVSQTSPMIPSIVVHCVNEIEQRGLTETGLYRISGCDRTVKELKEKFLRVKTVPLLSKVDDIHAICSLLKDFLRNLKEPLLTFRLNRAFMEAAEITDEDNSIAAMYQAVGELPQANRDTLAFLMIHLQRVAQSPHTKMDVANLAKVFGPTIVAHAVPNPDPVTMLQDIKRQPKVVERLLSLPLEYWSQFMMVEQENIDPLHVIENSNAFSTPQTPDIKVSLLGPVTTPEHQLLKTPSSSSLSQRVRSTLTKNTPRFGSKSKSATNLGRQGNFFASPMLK

inhibition, inactive:
O=C(NCc1ccccn1)NC12CC3CC(CC(C3)C1)C2 1.18%
O=C(NCc1ccccn1)C12CC3CC(CC(C3)C1)C2 3.08%
COc1cc(OC)c(OC)cc1/C=C1/C(=O)N=C(N)N1C 0.61%
CC(NC(=O)/C=C/c1ccco1)c1nc2ccccc2n1Cc1ccccc1F (stereo unspecified) -6.08%
O=c1c(-c2ccco2)[n+]([O-])c2ccccc2n1OCc1ccccc1 2.31%
O=C(CNCc1ccccc1Cl)Nc1ccccc1N1CCCCC1 28.3%
Cc1c(Cl)cccc1NC(=O)CNCc1ccccc1F 5.19%
CCCCn1c(N)c(N(CCOC)C(=O)CSCc2ccc(C)cc2)c(=O)[nH]c1=O 3.5%
Cc1ccc(NC(=O)CN(C)S(=O)(=O)c2cccs2)cc1C 2.54%
CCN=C1S/C(=C\c2sccc2C)C(=O)N1CC 8.79%
CC(C(=O)Nc1ccc2c(c1)OCO2)N(C)CC(=O)Nc1ccccc1Cl (stereo unspecified) 6.56%
CSc1ccccc1C(=O)NCc1ccc2c(c1)OCO2 3.84%
COc1ccc2c(c1)[nH]c1c(=O)n(/N=C/c3ccc(OC)c(COc4ccccn4)c3)cnc12 6.37%
CC(C)N1C(=O)S/C(=C/c2ccc(Sc3nc4ccccc4[nH]3)o2)C1=O 12.6%
CC(C)N1C(=O)S/C(=C\c2ccc(-c3ccc(Cl)c(C(=O)O)c3)o2)C1=O 14.4%
CCc1nc2ccccc2c(=O)n1NC(=O)c1c(O)c2ccccc2n(CC)c1=O 11.3%
CCn1c(COc2ccc(Cl)cc2)nnc1SCC(=O)Nc1ccc2c(c1)OCCO2 9.81%
COc1ccc(/C=C2/SC(c3ccc(C)cc3)=NC2=O)cc1OC 11.7%
COc1ccc(C2=NN(c3ccccc3)C(=O)/C2=C\c2ccc(O)c(OC)c2)cc1 4.88%
COc1ccc(/C=C2\SC(N)=NC2=O)cc1 3.78%
NC1=NC(=O)C(=Cc2ccccc2)S1 -0.93%
O=C(CN1C(=O)S/C(=C\c2ccc(O)cc2)C1=O)c1ccccc1 2.23%
COc1ccc(/C=C2\SC(c3ccc(C)cc3)=NC2=O)cc1OC -0.09%
COc1cc(/C=C2\SC(N)=NC2=O)ccc1OCC(=O)Nc1ccccc1C 1.31%
COc1cc(/C=C2/SC(=S)N(Cc3ccccc3)C2=O)ccc1O 11.1%
COc1ccc(N2CC(C(=O)Nc3nnc(SCC(=O)N4CCOCC4)s3)CC2=O)cc1 (stereo unspecified) 10.3%
CCCn1c(SCC(=O)Nc2cc(Cl)ccc2OC)nc(O)cc1=O 4.2%
CCOC(=O)C(CC)Sc1nc2c(c(=O)[nH]c(=O)n2C)n1C/C=C(/C)Cl (stereo unspecified) 13.4%
CCc1cccc(NC(=O)CSc2nnc(Cc3ccc(OC)cc3)c(=O)[nH]2)c1 6.26%
CC(=O)c1cccc(Nc2cc(C)nc3c(C)cc(C)cc23)c1 11%
CC(=O)Nc1cccc2c1C(=O)N(c1ccccc1C)C2=O 9.72%
Cc1ccnc(NC(=O)Cn2c(=O)oc3ccccc32)c1 6.21%
Cc1ccc(NC(=O)CN2C(=O)S/C(=C\c3cccn3C)C2=O)cc1 2.72%
Cn1cccc1/C=C1\SC(=O)N(c2ccc(O)cc2)C1=O 0.13%
N/C(Cc1cccs1)=N\OC(=O)COc1ccc(Br)cc1 0.69%
CN(CC(=O)NCc1ccc(F)cc1)Cc1cccc(Cl)c1 5.16%
COc1ccc(CNC(=O)CCOc2ccc(C(C)(C)C)cc2)cc1 4.83%
COc1ccc(CNC(=O)CN(C)Cc2ccc(SC)cc2)cc1 9.14%
CSc1ccc(CN(C)CC(=O)NCc2ccccc2)cc1 4.61%
Cc1cccc(NC(=O)C2(C)CC3c4ccccc4C2c2ccccc23)c1C (stereo unspecified) 4.55%
CC(C)(C)OC(=O)N[C@@H](Cc1ccccc1)C(=O)NCC1CCC(C(=O)N[C@@H](CC(=O)O)C(=O)O)CC1 (stereo partly specified) -2.85%
COc1ccc(S(=O)(=O)N2CCN(Cc3ccccc3)CC2)cc1 5.15%
O=S(=O)(c1ccccc1)N1CCN(C2CCN(Cc3ccccc3)CC2)CC1 9.41%
CCOC(=O)N1CCC(N2CCN(S(=O)(=O)c3ccc(OC)cc3)CC2)CC1 20.1%
COc1ccccc1N1CCN(C2CCN(S(=O)(=O)c3ccc4ccccc4c3)CC2)CC1 4.9%
O=S(=O)(c1ccc(Cl)cc1)N1CCN(C2CCN(Cc3ccccc3)CC2)CC1 2.66%
COc1ccc(S(=O)(=O)N2CCN(C3CCN(Cc4ccccc4)CC3)CC2)cc1 8.39%
CCOC(=O)N1CCC(N2CCN(S(=O)(=O)c3ccc(C)cc3)CC2)CC1 22.2%
COc1ccccc1N1CCN(C2CCN(S(=O)(=O)c3ccc(C)cc3)CC2)CC1 -5.5%
O=c1c2ccccc2nnn1CSc1ccccc1F 8.16%
Cc1cccc(C(=O)NCC(=O)NC2CCC(C)CC2)c1 (stereo unspecified) 3.71%
O=C(CSc1c2c(nc3ccccc13)CCC2)N1CCCC1 10.3%
Cc1ccn2cc(CCNC(=O)CC3CCCCC3)nc2c1 16%
O=C(c1cc(Cl)nc2ccccc12)N1CCCCC1 3.41%
CCN(CC)c1ccc(C(=O)Nc2cccc(F)c2)cc1 15.5%
CCN(CC)c1ccc(C(=O)NNC(=O)CCl)cc1 9.55%
Cc1ccc(-c2csc(NC(=O)c3ccccc3F)c2C(=O)O)cc1 5.32%
COc1cccc(COC(=O)c2cc(S(=O)(=O)N3CCCCC3)ccc2N2CCOCC2)c1OC -0.42%
COc1ccc(CCNC(=O)C(=O)NCCCN2CCOCC2)cc1 0.98%
O=C(Cc1ccc(F)cc1)NCCc1ccccc1 -3.3%
COc1ccc(CC(=O)NCCN2CCOCC2)cc1 -0.23%
O=S(=O)(Cc1ccccc1)NCCc1ccc(F)cc1 -2.46%
COc1ccc(CNS(=O)(=O)CCNCCc2ccccc2)cc1 6.36%
COc1ccc(CCNCc2ccc(OCc3ccccc3)cc2)cc1 -1.52%
O=C(c1ccc(Br)o1)N1CC=C(c2ccccc2)CC1 -9.29%
COCCCNC(=O)C1CCCN(S(C)(=O)=O)C1 (stereo unspecified) 4.1%
N=c1c(S(=O)(=O)c2ccc(Br)cc2)cc2c(=O)n3ccccc3nc2n1C1CCCC1 3.79%
N#CCC(=O)Nn1c(=S)[nH]c2ccccc2c1=O 3.15%
CCSCCOC(=O)C1=C(C)NC(=O)NC1c1ccccc1 (stereo unspecified) 2.5%
CCCCNC(=O)CNC(=S)N(Cc1cc(OC)c(OC)c(OC)c1)C1CCCC1 5.07%
COc1ccccc1N1CCN(CCCCCCOc2ccc(F)cc2)CC1 7.05%
COc1ccccc1N1CCN(CCCC(=O)c2ccc(F)cc2)CC1 8.13%
COc1ccccc1N1CCN(CCCCOc2ccc(F)cc2)CC1 4.56%
COc1ccc(C(=O)CN2CCN(c3ccc(F)cc3)CC2)cc1 11.7%
CCN(CC)S(=O)(=O)c1ccc(NC(=O)C(OC)c2ccccc2)cc1 (stereo unspecified) 11.8%
C/C(=N\Nc1ccccn1)c1ccc(C#N)cc1 6.31%
Cc1nn(CC(=O)N2CCc3ccccc3C2)c(C)c1[N+](=O)[O-] 4.25%
Nc1ccc(-c2nc3ccccc3o2)cc1 4.77%
Nc1ccc(-c2nc3cc(N)ccc3o2)cc1 17.5%
COc1ccc(CC(=O)OCC(=O)NCc2ccc(Cl)cc2)cc1 -11.6%
COc1cccc(NC(=O)COC(=O)c2ccccc2C(=O)N2CCN(c3ccccc3)CC2)c1 -5.54%
Cc1ccccc1N(CC(=O)N1CCCC1)S(=O)(=O)c1ccc(Cl)cc1 5.47%
CCOc1ccc2nc(-c3ccccc3)nc(SCC(=O)Nc3ncc(C)s3)c2c1 -5.25%
O=C(COc1ccc2c3c(c(=O)oc2c1)CCC3)N1CCCC1 11.2%
CSc1ncccc1C(=O)NCC1CCCCC1 6.8%
CC(C)C(=O)Nc1ccc2c(c1)Cc1cc(NC(=O)C(C)C)ccc1-2 12.2%
COc1cc2c(cc1NC(=O)C(F)(F)F)-c1ccc(NC(=O)C(F)(F)F)cc1C2 4.33%
O=C(CNC(=O)C(c1ccccc1)c1ccccc1)N/N=C\c1cccc(O)c1 6.95%
COc1cc(C(=O)N/N=C/c2ccc(OC(=O)c3ccccc3Cl)c(OC)c2)ccc1O 17.8%
COc1ccc(NC(=O)CCNC(=O)c2ccccc2Cl)cc1OC 9.17%
CCOc1ccc(/C=N\NC(=O)CC(=O)NCCc2ccccc2)cc1 13%
Cc1ccc(/C=N\NC(=O)CC(=O)NCCc2ccccc2)cc1 -1.99%
COc1cccc(/C=N/NC(=O)CCc2ccccc2)c1 8.09%
COc1ccc(/C=N/NC(=O)CCc2ccccc2)cc1O 26.6%
COc1ccc(/C=N\NC(=O)CNC(=O)C(c2ccccc2)c2ccccc2)cc1[N+](=O)[O-] -25.7%
COCCN(C(=O)COC(=O)c1ccc(Br)o1)c1c(N)n(Cc2ccccc2)c(=O)[nH]c1=O 7.5%
